Test results from PubChem BioAssay (Tox21).
Inconclusive results are not listed. A number with no mark means an inactive call. The call rests on the fitted dose curve; in most records, active means well fitted cell-killing curve with a large enough effect in the repeat runs; inconclusive means weak or mixed curves, or effect the other way; inactive means no such curve, though single readings can be large or run the other way.

Experiment: qHTS assay to identify small molecule agonists of the RXR signaling pathway - cell viability counter screen (AID 1159529); further: nearly all actives have a fitted effect of over 50% in size
Conditions: RXR-alpha-bla HEK293T viability, CellTiter-Glo, 16 h; series mostly up to 76.8 µM; activity change, negative = cytotoxicity: at the top concentration
Source text: National Center for Advancing Translational Sciences [NCATS]
NIH Chemical Genomics Center [NCGC]
U.S. Environmental Protection Agency [EPA]
National Institutes of Environmental Health Sciences [NIEHS]
National Toxicology Program [NTP]
U.S. Food and Drug Administration [FDA]
The Retinoid X receptor (RXR), a nuclear hormone receptor expressed in liver, spleen, placenta, epidermis, central nervous system. These receptors are able to form homo and heterodimers with other nuclear receptors and due to this heterodimerizing ability, RXR functions as master regulators producing diverse physiological effects. Three subtypes of RXR exist; alpha, beta and gamma. Retinoid X receptor alpha (RXR-alpha) has potential roles in metabolic signaling pathways, skin alopecia, dermal cysts, cardiac development, insulin sensitization etc. Therefore screening environmental chemicals on RXR-alpha signaling can be used for the studies focused on such therapeutic applications. For quantification of RXR-alpha ligands signaling, GeneBLAzer RXR alpha-UAS-bla HEK 293T (Life Technologies, Carlsbad, CA) cells containing a beta-lactamase reporter-gene under control of Retinoid X receptor-alpha response element were used to screen Tox21 10K library. The cytotoxicity of the Tox21 compound library against the RXR-alpha HEK 293T cell line was tested in parallel by measuring cell viability using CellTiter-Glo assay (Promega Corporation, Madison, WI) in the same wells.
Tox21 Assay Protocol Summary:
RXR-alpha HEK 293T cells were dispensed at 2,000 cells/6 uL of assay medium containing 2% charcoal-stripped FBS using a Multidrop Combi (ThermoFisher Scientific, Waltham, MA) dispenser. The assay was performed in black wall/clear-bottom 1536-well plates (Greiner Bio-One North America Inc. Monroe, NC). Tetraoctyl ammonium bromide was used as a positive control in the cytotoxicity screen. After the assay plates were incubated at 37 C and 5% CO2 for 5 hr, 23 nL of compounds dissolved in DMSO, positive control or DMSO only were transferred to the assay plate by a Pintool station (Kalypsys, San Diego, CA). The assay plates were incubated at 37 C and 5% CO2 for 16 hr. One uL of LiveBLAzer B/G FRET substrate (Life Technologies) was added using a Flying Reagent Dispenser (FRD) (Aurora Discovery, San Diego, CA) and the plates were incubated at room temperature for 2 hr. Fluorescence intensity (405 nm excitation, 460/530 nm emission) was measured using an Envision plate reader (PerkinElmer, Shelton, CT). For cytotoxicity, 4 uL/well of CellTiter-Glo reagent was added into the assay plates using an FRD. After 30 min incubation at room temperature, the luminescence intensity was measured using a ViewLux plate reader (PerkinElmer).
On the % scale 0 is the no-effect control and ±100 the full control effect.

SMILES	activity change, negative = cytotoxicity
CC(C)C/C=C(\C=O)c1ccccc1	-10.1%
CCCCCCCCCCCCSC#N	-4.94%
O=S(=O)(O)c1cc(Cl)c(Cl)cc1Cl	-22.9%
CCOC(=O)CC(O)(CC(=O)OCC)C(=O)OCC	-6.71%
O=C(O)c1c2ccccc2cc2ccccc12	6.97%
CC(C)=CCC[C@H](C)CCO	-1.78%
Cc1c(Cl)cccc1Nc1ccccc1C(=O)O	-25.2% [at 35.3 µM]
NC(=O)c1cc[n+](CC2=C(C(=O)[O-])N3C(=O)[C@@H](NC(=O)Cc4cccs4)[C@H]3SC2)cc1	3.04% [at 35.3 µM]
CCOC(OCC)OCC	-1.63%
CC1(COc2ccc(CC3SC(=O)NC3=O)cc2)CCCCC1 (stereo not given)	-13% [at 35.3 µM]
C=CC(=O)NC(C)(C)C	-0.788%
CC[C@H](NC(C)C)[C@H](O)c1ccc(O)c2[nH]c(=O)ccc12	0.423% [at 35.3 µM]
CC(C)(Cc1c[nH]c2ccccc12)NCC(O)COc1ccccc1C#N (stereo not given)	-22.3% [at 35.3 µM]
O=Cc1ccc([N+](=O)[O-])cc1	-19.2%
CCCCCCCCCCCCCCCCN	3.19% [at 35.3 µM]
CCOC(C)OCC	12.9%
Cc1cc(C)c(C)c(O)c1	-1.41%
O=C1c2ccccc2C(=O)c2c1ccc(O)c2O	2.89% [at 35.3 µM]
C/C=C1\[C@H]2C=C(C)C[C@]1(N)c1ccc(=O)[nH]c1C2	6.86% [at 35.3 µM]
Cc1cc(SC2=C(O)C[C@@](CCc3ccc(N)cc3)(C(C)C)OC2=O)c(C(C)(C)C)cc1CO	-4.93%

SMILES	activity change, negative = cytotoxicity
CC(O)C(C)O (stereo not given)	3.4%
C=Cc1ccc(C=C)cc1	5.26%
O=C1c2ccccc2C(=O)C1c1ccc2ccccc2n1	6.91% [at 35.3 µM]
CC(=O)Nc1ccccc1O	5.73%
COc1ccc(/C=C/c2cc(OC)cc(=O)o2)cc1	6.35% [at 35.3 µM]
C(/C=C/C=C/Nc1ccccc1)=Nc1ccccc1	3.47%
Cc1ccc(Cl)c(OCC(O)CNC(C)(C)C)c1 (stereo not given)	3.7% [at 35.3 µM]
CCOc1cc(OCC)c(C(C)=O)cc1OCC	-1.94%
CC(C)C[C@H](NC(=O)[C@H](Cc1ccccc1)NC(=O)c1cnccn1)B(O)O	-2.49% [at 35.3 µM]
c1ccc(-c2ccc(-c3ccccc3)cc2)cc1	4.66% [at 15.8 µM]
C=C(C)C(=O)OCCCCCCCCCCOC(=O)C(=C)C	-9.29%
O=C(O)c1cc(C(=O)O)c(C(=O)O)cc1C(=O)O	-1.88%
CC(CC(C#N)(c1ccccc1)C(C)C)N(C)C (stereo not given)	3.06% [at 35.3 µM]
C=CC(C)CCC=C(C)C (stereo not given)	7.35%
Sc1nc(S)nc(S)n1	9.05% [at 35.3 µM]
N#C[C@@H]1CC(F)(F)CN1C(=O)CNC1CC2CCC(C1)N2c1ncccn1 (stereo not given in full)	14%
COc1cc(CNC(=O)CCCC/C=C/C(C)C)ccc1O	1.38%
CC(C)NC(=O)c1ccccc1N	0.732%
CC1(C)C(=O)NC(=O)N1CO	-4%
OCCc1ccncc1	-0.379%
